Pf Dd2 growth – qHTS Primary assay for Inhibitors of Plasmodium falciparum Dd2 growth in vitro; P. falciparum Dd2 growth, SYBR Green, 72 h; Potency, µM (series often up to 28.9 µM), for inactives: at the top dose activity, negative = inhibition, hits mostly inhibitors; hit rate 4.3% among 120,000; active means well fitted inhibition curve with a large enough effect;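 further: plate controls were DMSO vehicle for no effect and reference drug for full effect; nearly all actives have a fitted effect of over 65% in size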
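Readout: SYBR Green fluorescence, 485 nm excitation, 535 nm emission, after ~16 h lysis at 37C. Before that, Dd2-infected red cells (2.5% hematocrit) grew 72 h with compound, 29 uM top final concentration.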
The depositor's hits bear a star; i = inactive; [ ] = another dose, or the depositor's remark. The entries come from a sample that favours hits as a whole. Potency means the concentration at half of the fitted maximal effect.

SMILES	Pf Dd2 growth
COc1ccc(OCC(=O)N2CCN(C(=O)c3cccc(OC)c3OC)CC2)cc1	-0.8%
Cc1cnc(CCNC(=O)c2ccnn2C)n1C1CC1	4.4%
CCCc1noc(-c2ccn3c(CNC(=O)c4ccccc4F)nnc3c2)n1	i
CCOCc1nc(C2CCCN(C(=O)c3cccc(F)c3)C2)no1 (stereo unspecified)	-10.8%
CC(C)Cn1nc2n(c1=O)CCN(S(=O)(=O)c1cccc3cccnc13)CC2	-17.5%
CC(C)CNC(=O)C1COC2(CCN(C(=O)CC(C)C)CC2)N1C(=O)c1ccco1 (stereo unspecified)	-10.6%
Cc1ccc(C)c(NC(=O)N2CCCC(c3noc(COc4ccccc4F)n3)C2)c1 (stereo unspecified)	i
CC(C)C(=O)N1Cc2ccccc2CC2(CCCCN2Cc2ccccn2)C1 (stereo unspecified)	12.6µM*
Fc1ccc(-c2noc3ncnc(NCCCN4CCN(c5ccccc5)CC4)c23)cc1	-22.6%
Cc1cnc(C(=O)NC2C[C@H]3CC[C@@H](C2)N3C(=O)c2cc(F)ccc2F)cn1 (stereo partly specified)	-10.2%
Cc1nc(N2CCCC2)ncc1C(=O)NCc1cccc(Cl)c1	12.6%
CCOc1ccc(CN2CCc3nn(C)c(=O)n3CC2)cc1OC	5.4%
CC(C)c1nc2ccc(C(=O)NCc3ccc(N(C)C)cc3)cc2o1	21.9%
COc1ccc(NC(=O)c2c(OC)cc(=O)n3c2CCCC3)cc1	-22.1%
CSc1cccc(NC(=O)N[C@H]2CO[C@H]3[C@@H]2OC[C@H]3O)c1	-4.0%[44.1 µM]
Cc1ccc(C2Cn3nnc(-c4noc(Cc5ccc(F)cc5)n4)c3CO2)cc1 (stereo unspecified)	-24.6%
Cc1ccc(-c2ccc3ncn(Cc4ccccn4)c(=O)c3n2)c(C)c1	i
CCOC(=O)Cn1nc2n(c1=O)CCN(Cc1cccc(Cl)c1)C2=O	33.0%
COc1ccc(OC)c(NC(=O)c2c(NCc3ccc(C)o3)sc3c2CCC(C)C3)c1 (stereo unspecified)	11.2µM*
COc1ccc(CCC(=O)NCCc2csc(-c3cccc(C)c3)n2)cc1	-18.7%
CN1CCN(c2nc3c(S(=O)(=O)c4ccc(Cl)cc4)nnn3c3ccsc23)CC1	10µM*
COc1cc(OC)c(NC(=O)c2ccc3c(Cl)c4c(nc3c2)CCCC4)cc1Cl	13.7%
CCOC(=O)c1ccc(NC(=O)C2CCCN(c3ncnc4onc(-c5ccc(F)cc5)c34)C2)cc1 (stereo unspecified)	8.91µM*
O=C(c1ccc2c(c1)OCCO2)N(Cc1cccnc1)c1nc2ccc(Cl)cc2s1	i
O=C(c1ccccc1F)N1CCc2nc(-c3ccc(Cl)cc3)nc(-c3ccccc3)c2C1	i
SMILES	Pf Dd2 growth
CC(C)CNC(=O)Cc1c[nH]c2ncc(-c3cnn(C)c3)cc12	i
O=C1Nc2ccccc2CN(CC2CCOCC2)C12CCNCC2	12.8%
CCOc1ccc(NC(=O)N2CCC(Oc3ncccc3C(=O)N3CCCCC3)C2)cc1 (stereo unspecified)	i
O=C1CC2(CCN(C(=O)c3ccccc3F)CC2)Oc2cc(Cl)ccc21	i
CC(=O)C1=C(c2ccc(Br)cc2)N(C(C)=O)n2c(nnc2C2CCCCC2)S1	1.41µM*
CCOc1ccc(NC(=O)Cn2cc(C(=O)c3ccco3)c3ccccc32)cc1	-23.7%
CCN1C(=O)c2ccccc2S(=O)c2ccc(C(=O)N3CCN(c4cc(Cl)ccc4C)CC3)cc21 (stereo unspecified)	8.91µM*
Cc1cccc(OCC(=O)NC2CCc3nn(CC4CC4)c(=O)n3CC2)c1 (stereo unspecified)	-16.4%
O=C1c2oc3ccccc3c(=O)c2C(c2cccc(O)c2)N1Cc1ccc(F)cc1 (stereo unspecified)	14.1µM*
COc1ccc(C(=O)N2C[C@@H]3C[C@H](C2)c2ccc(NS(=O)(=O)c4ccccc4C#N)c(=O)n2C3)cc1	-16.7%
CCN(CC)CCN(C(=O)c1ccco1)c1nc2ccc(Cl)cc2s1	-4.8%
O=C(O)CCCC(=O)N1CCN2C(=O)c3cc(-c4ccco4)ccc3NC(=O)[C@@H]2C1	22.3%[44.1 µM]
CCCc1cc(N2CCC(N[C@@H]3CCNC3)CC2)nc(C)n1	-10.6%
O=C1CCC2(C(=O)NCCCN3CCOCC3)CCCC=C2N1c1ccccc1 (stereo unspecified)	-20.5%
COCCc1noc([C@@H]2CN(Cc3ccccc3F)C[C@H]2CO)n1	i
Cc1ccc(C)c(C(=O)c2c(N)c(-c3nc(-c4ccc5c(c4)OCO5)cs3)c3ccccn23)c1	8.91µM*
COCCN1C(=O)c2ccccc2C(C(=O)NCc2ccccc2F)C12CCCCC2 (stereo unspecified)	-25.2%
CCc1ccccc1NC(=O)Cn1c(=O)ccc2cc(S(=O)(=O)N3CCCC3)ccc21	10.5%
O=C1N(C2CCNCC2)C(c2ccccc2)C12CCCC2 (stereo unspecified)	5.01µM*
COC(=O)c1c(C)sc(-c2c(-c3ccc4c(c3)OCCO4)[nH]c3c2c(=O)n(C)c(=O)n3C)c1O	-7.4%

From PubChem
